Screening data: PubChem, National Center for Advancing Translational Sciences (NCATS)
Hits are enriched below; roughly 5.2% of the tested compounds scored in any of these assays.
IDH1 R132H inh: qHTS for Inhibitors of mutant isocitrate dehydrogenase 1 (IDH1): qHTS; IDH1-R132H enzyme, NADPH consumption, diaphorase/resazurin fluorescence; Potency, µM (series often up to 76.6 µM), for the others: top-dose activity change, negative = inhibition, actives largely listed as inhibitors; 390,000 tested, 0.093% active; note: nearly all actives have a fitted effect of over 65% in size
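IDH1-R132H (0.5 ug/mL dispensed) in pH 7.5 Tris buffer was preincubated 30 min with compound, then given a substrate mix of 0.016 mM NADPH and 2 mM alpha-KG for 80 min at room temperature; remaining NADPH was read by diaphorase/resazurin fluorescence.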
rTrxR1 inhibitor: qHTS Assay for Inhibitors of Mammalian Selenoprotein Thioredoxin Reductase 1 (TrxR1): qHTS. Thioredoxin reductase 1, cytoplasmic (Rattus norvegicus), O89049. recombinant rTrxR1, NADPH fluorescence consumption, selenite substrate. Potency, µM (titrated, usually from 114 µM), for the others: at the highest dose activity change, negative = inhibition, actives largely listed as inhibitors. 390,000 tested, 1% active. AID 588453, 2011; note: nearly all actives have a fitted effect of over 65% in size
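Rat TrxR1 (90 nM in the dispensed reagent) was pre-reduced with 400 uM NADPH for 5 min at room temperature, then incubated with compound for 15 min. After 400 uM selenite was added, NADPH fluorescence (Ex 340/Em 450 nm) was followed for 8 min.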
VDR inhibitor: Inhibitors of the vitamin D receptor (VDR): qHTS; Vitamin D3 receptor (Homo sapiens), P11473; VDR-SRC2-3 peptide fluorescence polarization, 2 h; Potency, µM, for inactives: max response, negative = inhibition, most hits filed as inhibitors; 400,000 tested, 0.93% active; AID 504847, 2011
Target sequence (P11473 whole entry, looked up): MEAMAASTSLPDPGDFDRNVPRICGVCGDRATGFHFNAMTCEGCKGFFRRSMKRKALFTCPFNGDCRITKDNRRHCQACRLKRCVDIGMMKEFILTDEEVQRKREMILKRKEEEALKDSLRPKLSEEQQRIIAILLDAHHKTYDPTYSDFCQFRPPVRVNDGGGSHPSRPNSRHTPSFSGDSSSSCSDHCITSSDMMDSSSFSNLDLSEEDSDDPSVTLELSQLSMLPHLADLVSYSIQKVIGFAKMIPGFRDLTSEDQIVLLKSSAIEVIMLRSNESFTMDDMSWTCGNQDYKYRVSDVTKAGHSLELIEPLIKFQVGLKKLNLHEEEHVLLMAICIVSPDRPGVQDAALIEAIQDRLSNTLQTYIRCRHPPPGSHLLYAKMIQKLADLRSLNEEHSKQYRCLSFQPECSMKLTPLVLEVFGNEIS
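Measured by FP: displacement of SRC2-3 coactivator peptide from VDR by library compounds, following a two-hour ambient incubation.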
Sfp PPTase inh: qHTS Assay for Inhibitors of Bacillus subtilis Sfp phosphopantetheinyl transferase (PPTase) | Biochemical Sfp PPTase activity, qHTS | Potency, µM, for inactives: largest response in the series, negative = inhibition, actives largely listed as inhibitors | 310,000 tested, 3.5% active;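 note: the enzyme is Sfp with the accession as filed and its product quenches rhodamine fluorescence; 0% = enzyme reaction without inhibitor and -100% = no enzyme wells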
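Fluorescence-quenching assay with 15 nM Sfp, 5 uM rhodamine-CoA and 12.5 uM BHQ-2-labelled ybbR peptide in pH 7.6 Hepes/MgCl2 buffer. Enzyme was pre-incubated with compound for 15 min at room temperature. Rate was taken from the 30-min fluorescence change (525/598 nm).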
TrxR1 substrate: qHTS Assay for Substrates of Mammalian Selenoprotein Thioredoxin Reductase 1 (TrxR1): qHTS; Thioredoxin reductase 1, cytoplasmic (Rattus norvegicus), O89049; purified TrxR1 substrate turnover, NADPH consumption readout; Potency, µM (doses to about 114 µM), for inactives: at the highest dose activity change, negative = substrate turnover; 390,000 tested, 0.01% active; AID 588456, 2011; note: nearly all actives have a fitted effect of over 50% in size
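Rat TrxR1, dispensed at 90 nM, was prereduced with 400 uM NADPH (final) for 5 min at ~22 deg C, then incubated with compound 15 min before 400 uM selenite. A first-read NADPH fluorescence drop versus no-compound background flagged substrates.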
PLK1 PBD inh: qHTS for Inhibitors of PLK1-PDB (polo-like kinase 1 - polo-box domain): Primary Screen; AID 720504, 2013; Serine/threonine-protein kinase PLK1 (Homo sapiens), P53350; Potency, µM, inactives show max response, negative = inhibition, usual class: inhibitors; 360,000 tested, 2.8% active; Plk1 PBD binding of FITC phosphopeptide, fluorescence polarization; note: series mostly up to about 57 µM; nearly all actives have a fitted effect of over 65% in size
Active calls of the source: *; ? = inconclusive; . = no result shown; [ ] = dose if it differs, or a comment. Calls come from the whole dose curve; as a rule, active = well fitted curve in the direction sought with a large enough effect; inconclusive = small, poorly fitted or top-dose-only effect, or another doubt; inactive = no such curve, though single readings can be large; an effect the other way counts as inactive or inconclusive. Unless noted, % is set by controls: 0 for no effect and ±100 for the full control effect; potency is the fitted concentration of half-maximal effect.

SMILES	IDH1 R132H inh	rTrxR1 inhibitor	VDR inhibitor	Sfp PPTase inh	TrxR1 substrate	PLK1 PBD inh
COc1ccc(OC)c(CNC(=O)c2cnc(N(C)C)nc2)c1	.	22%[57.1 µM]	7%	.	7%[57.1 µM]	.
Cc1ccc(CNC(=O)c2ccc(CNS(=O)(=O)c3ccc4c(c3)C(C)(C)C(=O)N4C)cc2)o1	-8%	?	-11%	50µM*	2%	-6%
CC(/C=N/NC(=O)c1ccc(CN2c3cccc4cccc(c34)S2(=O)=O)cc1)c1ccccc1 (stereo not drawn)	14%	6%	-15%	7%	14%	?
CC(=O)NCc1ccc(C(=O)CSc2nnc(-c3ccncc3)n2Cc2ccccc2)o1	6%	16µM*	-1%	?	-1%	?
Cc1cccc(NC(=O)c2ccccc2NC(=O)C2CCCCC2)c1C	-3%	28%	1%	28µM*	7%	-10%
COc1cc(/C=C/c2ccc3cccc(O)c3n2)cc(Cl)c1OC	20%	-14%	-5%	50µM*	-11%	3%
CSc1ccccc1NC(=O)Cn1nc([N+](=O)[O-])cc1C	-2%	8%	4%	56µM*	0%	?
O=C(CSCc1ccc(F)cc1)N1CCc2c([nH]c3ccccc23)C1c1ccc(Cl)cc1 (stereo not drawn)	-15%	27%[57.1 µM]	10%	.	2%[57.1 µM]	.
CC1=NOC(=O)/C1=C/c1ccc2c(c1)OCO2	7%	-20%[57.1 µM]	32µM*	1%	4%	?
Cc1cc(C(=O)O)ccc1N/C=C1\CCCC(C)C1=O (stereo not drawn)	-3%	-22%	3%	16%	-18%	-16%
NC(=S)N/N=C/c1ccc(/C=N/NC(N)=S)cc1	8%	7%	1%	-3%	9%	-1%
O=C(NC(NC(=S)Nc1ccc(F)c([N+](=O)[O-])c1)C(Cl)(Cl)Cl)C(c1ccccc1)c1ccccc1 (stereo not drawn)	.	.	-1%	11%	.	.
Cc1ccc([C@@H]2CC=C(C(=O)O)[C@H](c3ccc(Br)cc3)N2S(=O)(=O)c2ccccc2C)cc1	-19%	24%	?	.	3%	27µM*
O=S(=O)(c1ccc2[nH]c3c(c2c1)CCCC3)N1CCCCC1	5%	?	89µM*	-7%	-5%	2%
O=C(CSc1ccccc1C(=O)O)c1ccc([N+](=O)[O-])cc1	2%	-16%	?	-94%	-7%	12µM*
Cc1ccc[n+](C2C(c3ccc([N+](=O)[O-])cc3)C(C#N)=C([S-])NC2(O)C2CC2)c1 (stereo not drawn)	3%	19%	-20%	25µM*	4%	-26%
O=C(NNC(=O)C1CCCCC1)c1ccco1	-5%	-16%	-4%	17%	-13%	-3%
Cc1ccc(S(=O)(=O)c2ncccc2N)cc1	5%	17%[2.29 µM]	-11%	11%	5%[2.29 µM]	-16%
CC(C)(CC(=O)NCc1ccc(Cl)cc1Cl)CC1=NS(=O)(=O)c2ccccc2N1	9%	9%[57.1 µM]	9%	.	2%[57.1 µM]	.
Cn1c(N2CCOCC2)c(/C=N/OC(=O)c2cccnc2Cl)c2ccccc21	15%	17%[57.1 µM]	-14%	22µM*	5%[57.1 µM]	-9%
CNc1c(Br)cc(/C=C2\C=C(C(O)c3cc(Br)c(NC)c(Br)c3)c3ccccc32)cc1Br (stereo not drawn)	.	38%[0.0914 µM]	.	.	0%	.
CC(=O)NC(Cc1ccc([N+](=O)[O-])cc1)C(=O)NCC(N)C(=O)c1ccccc1 (stereo not drawn)	.	4%	.	.	1%	.
CC(=O)c1ccc(N2CCN(C(=O)c3nn(C)c4c3CS(=O)(=O)c3ccccc3-4)CC2)cc1	0%	9%	?	8%	-6%	27µM*
COc1cc2c(cc1OC)C(COc1ccc3c(C)cc(=O)oc3c1)N(C(=O)Cc1ccccc1)CC2 (stereo not drawn)	12%	-1%	6%	.	4%	.
CCC(=O)NC(=S)NNC(=O)c1ccc(OC)cc1	-2%	?	-15%	56µM*	-3%[57.1 µM]	-6%
SMILES	IDH1 R132H inh	rTrxR1 inhibitor	VDR inhibitor	Sfp PPTase inh	TrxR1 substrate	PLK1 PBD inh
O=C(/C=C/c1ccccc1)N/C(=C/c1ccccc1)C(=O)NCCO	2%	-14%	6%	15%	-14%	-2%
Cc1ccc(-n2c(SCC(=O)NCc3ccco3)nc3sc(C)c(C)c3c2=O)cc1	-1%	4%	-3%	-3%	14%	-4%
COc1ccc(-c2cc(CS(=O)(=O)c3ccccc3)on2)cc1	2%	23%	2%	18%	4%	-4%
CN(C)CCCN=Cc1c(-c2ccccc2)[nH]n(-c2nc3ccccc3s2)c1=O	-8%	-12%	18%	50µM*	-9%	-5%
O=C(CSc1nc2ccccc2n1Cc1ccccc1)N/N=C/c1ccco1	0%	-13%[57.1 µM]	-7%	?	-1%[57.1 µM]	-2%
O=C(NCc1ccccn1)C(=O)NCc1ccccn1	10%	26%	-6%	56µM*	8%	-1%
CC(C)OCCCn1c(NN)nc2ccccc2c1=O	8%	42%[57.1 µM]	-6%	0%	-1%[57.1 µM]	-7%
O=C(O)Cc1ccc(C(=O)CSc2ccccc2)s1	-14%	-7%	?	-62%	-5%	12µM*
CN1/C(=C\C(=O)c2cccs2)Sc2ccccc21	21%	17%[57.1 µM]	-4%	50µM*	6%[57.1 µM]	?
COc1ccc(NC(=O)Cn2cnc3sc(C)c(S(=O)(=O)N4CCN(C)CC4)c3c2=O)cc1Cl	3%	30%	-6%	.	12%	.
COC(=O)/C=c1/s/c(=C(\C#N)C(=O)NCc2ccco2)n(-c2ccc(C)cc2)c1=O	6%	6%[57.1 µM]	119%	56µM*	-9%[57.1 µM]	3%
COc1ccccc1OCc1cc(C(=O)N(C)CCC2CCOCC2)no1	-1%	.	.	.	.	-3%
Cc1ccc2nc(N3C(=O)C(O)=C(C(=O)c4ccco4)C3c3ccc(O)cc3)sc2c1 (stereo not drawn)	.	.	.	-8%	.	.
O=[N+]([O-])c1ccccc1/C=C/C=N/n1c(-c2ccccc2F)n[nH]c1=S	-2%	-3%[57.1 µM]	-11%	28µM*	13%[57.1 µM]	?
COC(=O)c1c(C)n(-c2ccc(OC)cc2)c2ccc(O)cc12	5%	7%[57.1 µM]	-10%	45µM*	6%[57.1 µM]	-5%
Oc1c(C(c2ccccc2Cl)N2CCC(O)CC2)sc2nc(-c3ccco3)nn12 (stereo not drawn)	-3%	-3%[57.1 µM]	-8%	.	0%[57.1 µM]	.
COCCn1c(CNC(=O)c2ccccc2C)nc2cccnc21	-5%	9%[57.1 µM]	7%	.	-4%[57.1 µM]	.
O=C(NCCCc1ccccc1)c1cccc(NC(=O)C2CCCC2)c1	9%	9%	2%	.	0%	-7%
NC1=C(Br)C(=O)c2ncccc2C1=O	15%	-20%[11.4 µM]	?	.	6%[11.4 µM]	7.5µM*
